These results are taken from PubChem BioAssay (NCI).

This is part of a sample that, as a whole, favours compounds with a hit. Of some 83,000 tested, about 20% had one in any assay.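 Percent growth is the endpoint: 0 to 100 indicates growth inhibition (40 means 60% inhibition), 0 means no net growth, and negative values indicate cell death.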 Unmarked numbers belong to inactive results. The source made the active and inactive calls. The calls were made as follows: active = growth percent below 10; inactive = the rest.

Among the test systems are T-47D breast; BT-549 breast; MDA-MB-435 melanoma; SW-620 colon; MCF7 breast; HCT-116 colon; HCC-2998 colon; KM12 colon.
Test in all cases: NCI-60 one-dose screen, 48 h (100 = growth as untreated, 0 = no growth, -100 = all killed)
What all share (conditions): 10 µM unless noted

As for `C#CCNC(=O)c1cccc2c1cc(C)n2-c1nc2c(c(NCc3ccccc3)n1)CCCC2`, the growth is -11.6% (active) in the test with T-47D breast; -38.7% (active) in the test with BT-549 breast; -61.3% (active) with MDA-MB-435 melanoma; -4.61% (active) with SW-620 colon; -0.959% (active) in the test with MCF7 breast; -41.5% (active) in the test with HCT-116 colon. Further, the growth in the test on HCC-2998 colon is -84.2% (active); in the test on KM12 colon it was -43.6% (active).

On to `Cc1ccc(C(=O)/C(=C\c2ccc([N+](=O)[O-])cc2)S(=O)Cc2ccc(Cl)cc2)cc1` (stereo unspecified), for which the growth with T-47D breast was -19.1% (active); with BT-549 breast it was 62%; in the test with MDA-MB-435 melanoma it was 50.1%; in the test on SW-620 colon, 7.46% (active); with MCF7 breast, 15.2%; in the test with HCT-116 colon, -50.1% (active). In addition, the results for the growth in the test on HCC-2998 colon and with KM12 colon were 58.8% and 46.6%, respectively.

As to `COc1ccc(/C=C/c2nc(Nc3ccc(S(=O)(=O)NC(C)=O)cc3)c3ccccc3n2)cc1`, the growth is 67.7% in the test on T-47D breast; 86.8% in the test on BT-549 breast; 63% with MDA-MB-435 melanoma; 68.2% in the test with SW-620 colon; 46.7% in the test with MCF7 breast; 47.4% in the test with HCT-116 colon. Moreover, the growth with HCC-2998 colon was 82.1%; with KM12 colon, 57.8%.

For `COc1ccc(Cc2cnc(NC(=O)c3ccc4c(c3)OCCO4)s2)cc1`, the growth in the test with T-47D breast was 42.8%; with BT-549 breast, 43.6%; in the test on MDA-MB-435 melanoma, 4.11% (active); in the test with SW-620 colon, 31.4%; with MCF7 breast, 9.58% (active); in the test with HCT-116 colon it was 7.75% (active). For the same molecule, the growth with HCC-2998 colon was 18.8%; with KM12 colon, 10.3%.

Turning to `COc1cc2c(c(O)c1Br)C(=O)c1c(O)cc(C[C@H](C)O)cc1[C@H]2[C@H]1c2cc(C[C@H](C)O)cc(O)c2C(=O)c2c1cc(OC)c(Br)c2O`, the growth was 8.03% (active) with T-47D breast; 17.3% in the test with BT-549 breast; 9.24% (active) in the test with MDA-MB-435 melanoma; 18.2% with SW-620 colon; 8.05% (active) with MCF7 breast; 10.1% in the test on HCT-116 colon. Moreover, the growth in the test on HCC-2998 colon was 26%; in the test with KM12 colon, 9.13% (active).

Consider `CC(=O)Nc1ccc(-n2cnc3cc(-c4ccc(OCCN5CCCCC5)cc4)ccc32)cc1`, for which the growth is 107% in the test with T-47D breast; 99.4% in the test on BT-549 breast; 102% in the test on MDA-MB-435 melanoma; -29% (active) with SW-620 colon; 70.6% with MCF7 breast; -51.2% (active) with HCT-116 colon. The growth in the test on HCC-2998 colon was 119%; with KM12 colon it was 29%.

For the molecule `CCN(CC)c1ccc(/C=N/NC(=O)CSc2nc3ccccc3c(=O)n2CCc2ccc(S(N)(=O)=O)cc2)c(O)c1`, the growth is 13.9% with T-47D breast; 45.2% with BT-549 breast; 31.9% in the test on MDA-MB-435 melanoma; 27% with SW-620 colon; 11.1% in the test with MCF7 breast; 10.7% with HCT-116 colon. In addition, the growth in the test with HCC-2998 colon was 35.8%; in the test on KM12 colon, 19.1%.

As for `COc1ccc(CC(C)=C(c2ccc(OCCN3CCCCCC3)cc2)c2ccc(OCCN3CCCCCC3)cc2)cc1`, the growth in the test on T-47D breast is -73.3% (active); with BT-549 breast, -75.9% (active); in the test with MDA-MB-435 melanoma, -98.2% (active); in the test with SW-620 colon it was -90.5% (active); in the test with MCF7 breast it was -90.2% (active); in the test with HCT-116 colon it was -55.1% (active). The growth in the test with KM12 colon was -97.4% (active).

For `CCCCCN1C=C/C(=C\C(=O)N(C)c2ccc(Oc3ccccc3)cc2)c2ccccc21`, the growth with T-47D breast was 54.1%; in the test with BT-549 breast, 91.4%; in the test on MDA-MB-435 melanoma, 91.4%; with SW-620 colon it was 84.3%; with MCF7 breast it was 66.7%; in the test on HCT-116 colon, 58.7%. Besides, the growth with HCC-2998 colon was 86.7%; in the test with KM12 colon it was 90.5%.

Consider `CN(C)c1ccc(C2C(C#N)=C(/N=C/c3ccccc3)Oc3c2ccc2ccccc32)cc1` (stereo unspecified), for which the growth in the test with T-47D breast is 83.1%; with BT-549 breast, 69.6%; in the test on MDA-MB-435 melanoma it was 4.53% (active); in the test with SW-620 colon it was 41%; in the test with MCF7 breast, 54.3%; in the test with HCT-116 colon, 56.5%. Moreover, the growth is 104% with HCC-2998 colon and 58.8% with KM12 colon.

`CCSCC1CC(O)(c2ccccc2)CC(c2ccc(F)cc2)O1` (stereo unspecified): the growth was -4.7% (active) with T-47D breast; -0.126% (active) in the test on BT-549 breast; 5.06% (active) in the test on MDA-MB-435 melanoma; 8.68% (active) in the test on SW-620 colon; -11.3% (active) in the test with MCF7 breast; 1.4% (active) in the test on HCT-116 colon. Moreover, the growth with HCC-2998 colon was 69.3%; with KM12 colon, -47.2% (active).

With `O=C(/C=C/c1ccc(F)cc1)c1ccc(NC(=O)N2CCN(c3cc4c(cc3F)c(=O)c(C(=O)O)cn4C3CC3)CC2)cc1`, the growth was 93.6% with T-47D breast; 75.7% in the test on BT-549 breast; 95.3% with MDA-MB-435 melanoma; 92% with SW-620 colon; 96.9% in the test with MCF7 breast; 57.1% with HCT-116 colon. Further, the growth in the test on KM12 colon was 100%.

Consider `Cc1cc2nc3c4ccc(Br)cc4n(CCN(C)C)c3nc2cc1C`, for which the growth with T-47D breast was 21.6%; in the test with BT-549 breast it was 57.5%; with MDA-MB-435 melanoma, 18.3%; with SW-620 colon, 0.693% (active); in the test on MCF7 breast it was 0.513% (active); in the test with HCT-116 colon, 9.24% (active). Besides, the growth with HCC-2998 colon was 17%; in the test on KM12 colon, 23.8%.

As to `CC(C)(C)c1cc(/C=N/NC(=O)c2ccccc2NC(=O)c2cccs2)c(O)c(C(C)(C)C)c1`, the growth with T-47D breast was 29.4%; in the test with BT-549 breast, 57.4%; with MDA-MB-435 melanoma it was 51.8%; in the test with SW-620 colon, 17.1%; in the test on MCF7 breast it was 18.1%; with HCT-116 colon, 9.85% (active). In addition, the growth in the test with KM12 colon is 25.6%.

Consider `Cc1ccc(-c2nc3ccccn3c2/C=C2/C(=O)Nc3cc(Cl)ccc32)cc1`, for which the growth with T-47D breast is 74.6%; with BT-549 breast it was 70.9%; in the test with MDA-MB-435 melanoma it was -12.7% (active); in the test with SW-620 colon, 49%; in the test on MCF7 breast, 33.5%; with HCT-116 colon, 26.5%. For the same molecule, the growth in the test with KM12 colon is 31.9%.
